Consider 19 molecules from PubChem BioAssay (NCI).

Each structure is given as a SMILES string. The panel holds about 79,000 compounds, 15% with a hit somewhere; the sample as a whole holds those more often. Unmarked numbers belong to inactive results. Activity calls are given as the source filed them. No stated cut-off is given here; in the data, active means growth inhibition above about 70%; inactive means the rest.

A short description of experiment [1]: NCI Yeast Anticancer Drug Screen. Data for the rad50 strain (AID 155).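 Further: 0% = growth of vehicle-only cultures of the same strain.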 Conditions: S. cerevisiae rad50 strain growth inhibition, hits give high values; at 50.0 µM unless noted. The method, boiled down:
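Inhibition values express reduced yeast growth in compound-treated cultures relative to vehicle-treated controls.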

Experiment [2] in a line: NCI Yeast Anticancer Drug Screen. Data for the mec2-1 strain (AID 157). The conditions noted are these: S. cerevisiae mec2-1 strain, hits give high values; at 50.0 µM unless noted. The method, boiled down:
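Mutant yeast (mec2-1) grown with compound; growth inhibition relative to vehicle control reported.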

The nature of experiment [3]: NCI Yeast Anticancer Drug Screen. Data for the sgs1 mgt1 strain (AID 161).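 Further: 0% = growth of cultures given vehicle only.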 Conditions: S. cerevisiae sgs1 mgt1 strain, hits give high values; at 50.0 µM unless noted. The procedure, abridged: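 Yeast cells carrying a defined DNA-repair defect were exposed to test compounds. Growth inhibition was measured relative to vehicle-treated controls.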
A short description of experiment [4]: NCI Yeast Anticancer Drug Screen. Data for the cln2 rad14 strain (AID 165).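 Further: 0% = growth equal to vehicle treated cultures.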 Conditions: S. cerevisiae cln2 rad14 strain, hits give high values; at 50.0 µM unless noted. The procedure, abridged:
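Readout is yeast growth inhibition versus vehicle-treated controls, using a strain with cln2 and rad14 alterations exposed to compound.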

Experiment [5] in a line: NCI Yeast Anticancer Drug Screen. Data for the bub3 strain (AID 167). The conditions noted are these: S. cerevisiae bub3 mutant strain, hits give high values; at 50.0 µM unless noted. The procedure, abridged: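 Steps: expose the mutant yeast strain to compound; grow alongside vehicle-treated cultures; measure growth; express inhibition against the vehicle cultures.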
Experiment [6] can be described thus: NCI Yeast Anticancer Drug Screen. Data for the mlh1 rad18 strain (AID 175). The conditions noted are these: S. cerevisiae mlh1 rad18 strain growth inhibition, hits give high values; at 50.0 µM unless noted. The method, boiled down:
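Genetically defined yeast (DNA repair-deficient) exposed to compounds; growth inhibition determined relative to vehicle.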

For the molecule `C[C@H]1CC[C@@H]2O[C@@]23C(=O)OC2OC(C)(C)[C@@H]([C@H]2O)[C@]13C`, the growth inhibition in experiment [1] was -18.6%; in experiment [2], -4.85%; in experiment [3], -26%; in experiment [4] it was -0.35%; in experiment [5], -5.2%; in experiment [6], -10.9%.

With `COCCOC(=O)OCCOC`, the growth inhibition is -1.5% in experiment [1]; 3.65% in experiment [2]; 4.75% in experiment [3]; -31.7% in experiment [4]; -12.8% in experiment [5]; 11.7% in experiment [6].

`CC(=O)[CH-]C(=O)c1ccccc1.CC(=O)[CH-]C(=O)c1ccccc1.CC1(C)OCC(C2OC3OC(C)(C)OC3C2[O-])O1.CC[O-].[Ti+4]` (centres undefined): the growth inhibition in experiment [1] is 41.4%; in experiment [2], 24.1%; in experiment [3], 35.5%; in experiment [4], 23%; in experiment [5], 31.2%; in experiment [6], 33.4%.

`CC(=O)[CH-]C(=O)c1ccccc1.CC(=O)[CH-]C(=O)c1ccccc1.CC[C@H](/C=C/C(C)[C@H]1CCC2[C@@H]3CC=C4C[C@@H]([O-])CC[C@]4(C)C3CC[C@@]21C)C(C)C.CC[C@H](/C=C/C(C)[C@H]1CCC2[C@@H]3CC=C4C[C@@H]([O-])CC[C@]4(C)C3CC[C@@]21C)C(C)C.Cl.[Ti+4]` (some centres undefined): the growth inhibition in experiment [1] was 8%; in experiment [2] it was 2.65%; in experiment [3] it was 19.3%; in experiment [4] it was -12.1%; in experiment [5] it was 24.6%; in experiment [6], 9.55%.

With `CCCN(CCC)C(=O)c1ccccc1C`, the growth inhibition in experiment [1] is 9.5%; in experiment [2] it was -2%; in experiment [3], 6.65%; in experiment [4] it was -14.1%; in experiment [5] it was 18.4%; in experiment [6], 2.9%.

`Cc1ccc(S(=O)(=O)OCC2C3C=CC(C4C=CC43)C2COS(=O)(=O)c2ccc(C)cc2)cc1` (centres undefined): the growth inhibition in experiment [1] is -4.25%; in experiment [2], -0.65%; in experiment [3], -10%; in experiment [4], -25.3%; in experiment [5] it was 11.8%; in experiment [6], -0.4%.

As to `CC(C)=C1C2C(C13C(=O)OC(C)(C)OC3=O)C2(C)C` (centres undefined), the growth inhibition was -10.5% in experiment [1]; -16.9% in experiment [2]; -11.6% in experiment [3]; 7.9% in experiment [4]; -21.6% in experiment [5]; -9.2% in experiment [6].

On to `N=C(N)SCCCCCSC(=N)N`, for which the growth inhibition in experiment [1] was 4.05%; in experiment [2], -12.2%; in experiment [3], -4.9%; in experiment [4] it was -3.15%; in experiment [5] it was -6.35%; in experiment [6] it was 12.8%.

Regarding `O=C1OCC/C1=C/c1ccc(N=Nc2c(O)ccc3ccccc23)cc1`, the growth inhibition in experiment [1] is 2.4%; in experiment [2] it was -6.05%; in experiment [3], 11.1%; in experiment [4] it was 5.5%; in experiment [5], 11.7%; in experiment [6], 7.05%.

In the case of `C=C1CC(COc2ccc3c(C)c(C)c(=O)oc3c2C)(c2ccccc2)OC1=O` (centres undefined), the growth inhibition in experiment [1] is 8.85%; in experiment [2], -3.75%; in experiment [3] it was 23.9%; in experiment [4], 4.85%; in experiment [5], 6.7%; in experiment [6], 21.4%.

In the case of `O=[N+]([O-])c1ccc(/C(=C\c2ccc(-c3ccccc3)o2)S(=O)(=O)c2ccccc2)o1`, the growth inhibition in experiment [1] was 26.2%; in experiment [2], -17.5%; in experiment [3], -5.1%; in experiment [4], 23.6%; in experiment [5], -1.2%; in experiment [6], 2.25%.

For the molecule `O=C(CC1=Nc2nnc(-c3nnc4n3C(=O)C(CC(=O)c3cccnc3)=N4)n2C1=O)c1cccnc1`, the growth inhibition in experiment [1] is -5%; in experiment [2] it was -8.55%; in experiment [3] it was -1.35%; in experiment [4] it was -19.2%; in experiment [5] it was -6.35%; in experiment [6], -12.7%.

Regarding `O=C(O)CCN1C(=O)CSC1=S`, the growth inhibition in experiment [1] is 6.7%; in experiment [2] it was 2.15%; in experiment [3], -21.8%; in experiment [4], -2.4%; in experiment [5], 20.6%; in experiment [6], -5.7%.

Regarding `CCN(CC)C(=S)Oc1ccc(OC(=S)N(CC)CC)cc1`, the growth inhibition in experiment [1] is 30.6%; in experiment [2], 7.1%; in experiment [3] it was -0.95%; in experiment [4], -6.75%; in experiment [5], -2.85%; in experiment [6], -7.35%.

On to `COc1cc(C)cc(C(=O)O)c1`, for which the growth inhibition in experiment [1] was -1.85%; in experiment [2], -3.5%; in experiment [3], 7.3%; in experiment [4] it was -52.4%; in experiment [5], -10%; in experiment [6], -2.7%.

For the molecule `c1ccc2c(CC3NCCN3)cccc2c1`, the growth inhibition was -11.3% in experiment [1]; -32.2% in experiment [2]; -55.2% in experiment [3]; 10.8% in experiment [4]; -1.4% in experiment [5]; -13% in experiment [6].

Regarding `O=C(NCCCl)NC1C(O)OC(CO)C(O)C1O` (centres undefined), the growth inhibition in experiment [1] is 93.2% (active); in experiment [2], 96% (active); in experiment [3], 93.8% (active); in experiment [4] it was 76.5% (active); in experiment [5] it was 96.8% (active); in experiment [6], 96.7% (active).

For the molecule `CC(=O)c1cc([N+](=O)[O-])ccc1OCC(=O)O`, the growth inhibition is 5.95% in experiment [1]; 4.85% in experiment [2]; 3.75% in experiment [3]; 1.85% in experiment [4]; 9.85% in experiment [5]; 9.6% in experiment [6].

For `COc1cccc(C2c3cc4c(cc3OC(C)(O)C2C)OCO4)c1O` (centres undefined), the growth inhibition in experiment [1] is -4.7%; in experiment [2], -3.75%; in experiment [3] it was -0.25%; in experiment [4], -24.8%; in experiment [5], 1.65%; in experiment [6], -9.9%.
